# Assay outcomes deposited in PubChem BioAssay by National Center for Advancing Translational Sciences (NCATS).
# This excerpt belongs to a sample that is enriched for hits.
# AmpC inh detg: qHTS Inhibitors of AmpC Beta-Lactamase (assay with detergent); AID 485294, 2010; P00811; 0.041% of 370,000 active; AmpC hydrolysis of nitrocefin, absorbance 480 nm, 0.01% Triton; Potency, µM (doses to about 114 µM), actives largely listed as inhibitors; further: nearly all actives have a fitted effect of over 25% in size
# Target sequence (P00811 whole entry, looked up): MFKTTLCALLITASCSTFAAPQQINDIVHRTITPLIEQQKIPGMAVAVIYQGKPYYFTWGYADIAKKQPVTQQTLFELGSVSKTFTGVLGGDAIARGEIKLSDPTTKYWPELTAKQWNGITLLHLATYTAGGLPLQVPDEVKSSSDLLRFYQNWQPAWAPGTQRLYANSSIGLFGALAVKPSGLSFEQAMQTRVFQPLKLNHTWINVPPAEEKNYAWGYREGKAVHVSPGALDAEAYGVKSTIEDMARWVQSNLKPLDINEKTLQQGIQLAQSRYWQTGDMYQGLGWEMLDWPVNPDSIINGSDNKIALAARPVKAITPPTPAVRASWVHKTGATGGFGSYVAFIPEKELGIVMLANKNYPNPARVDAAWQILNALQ
#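 AmpC (5.3 nM in the dispensed reagent) in 20 mM phosphate pH 7.0 with 0.01% (detergent screen) or 0.0001% Triton X-100 was preincubated with compounds for 15 min at room temperature. Nitrocefin was then added from an 800 uM solution, and hydrolysis was followed at 480 nm.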
# Cycloheximide cs: Cycloheximide Counterscreen for Small Molecule Inhibitors of Shiga Toxin | cell reporter, cycloheximide protein synthesis inhibition counterscreen | max response, % | AID 2314, 2010 | 12% of 300,000 active; in the data active means max response mostly above about 13%, no sharp cut-off; inactive means mostly below about 14%; further: read at 38.3 µM for the half of the compounds with a filed dose
# AmpC no deterg: qHTS Inhibitors of AmpC Beta-Lactamase (assay without detergent); P00811; AmpC nitrocefin hydrolysis, absorbance 480 nm, 0.0001% Triton; Potency, µM (highest dose often 57.1 µM), actives largely listed as inhibitors; 0.52% of 330,000 active; further: nearly all actives have a fitted effect of over 20% in size
#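 AmpC (5.3 nM in the dispensed reagent) in 20 mM phosphate pH 7.0 with 0.01% (detergent screen) or 0.0001% Triton X-100 was preincubated with compounds for 15 min at room temperature. Nitrocefin was then added from an 800 uM solution, and hydrolysis was followed at 480 nm.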
# Shiga inhibitor: A qHTS for Small Molecule Inhibitors of Shiga Toxin; 9.2% of 290,000 active; inhibition, % at 38.7 µM; Vero cells, Shiga toxin protein synthesis inhibition reporter; in the data active means inhibition mostly above about 28%, no sharp cut-off; inactive means mostly below about 43%
# NS1 inh: qHTS Assay for Inhibitors of Influenza NS1 Protein Function | 0.4% of 270,000 active | Potency, µM (titrated, usually from 46.1 µM); calls by dose curve; further: actives are rising curves; nearly all actives have a fitted effect of over 50% in size
#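 Recovery from NS1-induced slow growth read by OD600 in budding yeast switched to galactose assay medium (pH 6.0, -URA) at 1:100 dilution. Compound 23 nl per well; the matching strain lacking NS1 serves as control.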
# Numbers stand for hits; 0 = inactive; ? = inconclusive; - = no result shown; + = active, no number. Unless noted, the call rests on the fitted dose curve; in most records, active means well fitted curve in the direction sought with a large enough effect; inconclusive means small, poorly fitted or top-dose-only effect, or another doubt; inactive means no such curve, though single readings can be large; an effect the other way counts as inactive or inconclusive.
SMILES,AmpC inh detg,Cycloheximide cs,AmpC no deterg,Shiga inhibitor,NS1 inh
CC1(C)Cc2c(sc3nc(-c4cccs4)n(N)c(=O)c23)CO1,0,36,0,0,0
CCOCCc1nn2c(=O)cc(COC(=O)c3ccc(NC(=O)C(C)(C)C)cc3)nc2s1,0,-,-,-,-
CCc1nc(SCc2ccc([N+](=O)[O-])cc2)n[nH]1,?,35.7,0,76.0,0
O=C(O)c1cccc(-n2cccc2/C=C2/NC(=O)N(c3ccc(Cl)cc3)C2=O)c1,0,0,13µM,0,-
Cc1oc(-c2ccccc2F)nc1CS(=O)(=O)CC(=O)NC1CCCC(C)C1C (configuration not stated),0,0,0,0,0
N#Cc1c2ccc(OCC(=O)NCc3ccco3)cc2n2ccccc12,0,0,0,0,0
COc1c(C)cc(S(=O)(=O)NCc2ccco2)c(C)c1C,0,15,0,0,0
Cc1ccc2nc(-c3ccco3)c(Nc3ccc4c(c3)OCCO4)n2c1,0,-,-,-,-
O=c1c(-c2ccc(F)cc2)coc2c3c(ccc12)OCCO3,0,44,0,87,0
Cn1cc([N+](=O)[O-])c(C(=O)Nc2ccc(C(=O)N3CCCCC3)cc2)n1,0,0,0,29.2,0
CCN(Cc1ccccc1)S(=O)(=O)c1c(C)[nH]c(C)c1C(=O)N1CCCCC1,0,0,0,0,0
COc1ccc(-n2nc3ccc(NS(C)(=O)=O)cc3n2)cc1Cl,0,9.6,0,35,0
CCOC(=O)c1cc2c(C)n(-c3ccc(C)cc3)c(C)c2ccc1=O,0,35.2,0,119.8,0
Cc1ccc(OCCNC(=O)c2ccc3c(c2)OCO3)cc1,0,42,0,66,0
Cc1cccc2sc(N(CCCN(C)C)C(=O)c3ccc4ncsc4c3)nc12,0,20,0,38,0
COC(=O)c1ccc(CSCc2ccc(C#N)cc2)cc1,0,43,0,75,0
c1ccc(Nc2ccccn2)nc1,0,0,0,0,0
CCC(=O)Nc1nnc(SCc2ccccc2F)s1,0,0,0,79,-
COc1cccc(CNC(=O)Cn2c(=O)oc3cc(S(=O)(=O)N4CCCC4)ccc32)c1,0,-,-,-,-
C/C(=N\NC(=O)c1ccc(Cl)c(Cl)c1)c1ccc(Br)s1,?,0,0,0,0
CSCCCNC(=O)c1ccc(OC2CCN(CCc3ccccc3)CC2)cc1,0,31,0,93,0
COc1ccc(C(=O)Oc2ccc(/C=N/Nc3ccc(Cl)c(C(=O)O)c3)cc2OC)cc1,0,21,0,93,0
FC(F)(F)c1ccc(Cl)c(-n2c(-c3cc(-c4ccco4)[nH]n3)n[nH]c2=S)c1,0,0,4µM,0,0
O=C(CCCN1C(=O)c2ccccc2C1=O)N1CCC(c2ccccc2)C1 (configuration not stated),0,0,0,0,0
O=C(/C=C/Nc1ccccc1C(F)(F)F)c1ccco1,0,44,0,59,0
SMILES,AmpC inh detg,Cycloheximide cs,AmpC no deterg,Shiga inhibitor,NS1 inh
COc1ccc2c3c([nH]c2c1)[C@H]1C[C@@H]2[C@@H](C[C@@H](O)[C@H](OC)[C@H]2C(=O)O)CN1CC3,-,-,-,-,0
CCOC(=O)c1ccc(NC=C2C(=O)OC3(CCCCC3)OC2=O)cc1,0,0,0,0,0
COc1ccc(CNc2nc3ccccc3n2C)c(O)c1,0,38.6,0,69.3,?
O=C(Nc1ccc2c(c1)oc1ccccc12)c1ccc(Br)o1,0,0,0,0,0
Cc1ccc(NC2=Nc3ccccc3CC2)cc1,0,11,0,0,0
COc1ccc(/C=N/Nc2ccc(C(=O)O)cc2)cc1OC,0,27,0,0,0
COc1cc(Cl)c(C)cc1NC(=O)CC(c1ccc(F)cc1)N1Cc2ccccc2C1=O (configuration not stated),0,-,-,-,-
Cn1cccc1C1CCCN1CC(=O)Nc1ccc(F)c(F)c1F (configuration not stated),-,-,0,-,-
CC(=O)N=C1SC2CS(=O)(=O)CC2N1Cc1ccc(C)cc1 (configuration not stated),0,0,0,0,0
COc1ccc(NC(=S)Nc2ccc3nccnc3c2)cc1,0,31.1,0,54.2,0
COC(=O)C1CN(C(=O)COc2cccc(C)c2C)c2ccccc2O1 (configuration not stated),0,26.1,0,0,0
Fc1ccc(-c2nn(-c3ccccc3)cc2CNCc2ccccc2)cc1,0,0,0,0,0
O=C(N/N=C/c1cccnc1)c1ccccc1Cl,0,17,0,61,0
NNC(=O)c1cc2ccccc2cc1O,0,0,0,0,?
Cc1ccc(NC(=O)c2nc(S(=O)(=O)Cc3ccccc3)ncc2Cl)cc1,0,0,0,0,0
COc1ccccc1NC(=O)c1ccccc1-c1nc(-c2ccccc2OC)no1,0,21.5,0,0,0
Cc1c(Cl)cccc1N=c1c([N+](=O)[O-])nn(-c2ccccc2)n1O,0,0,0,0,0
O=C(CSc1nnc(Cc2ccccc2)o1)Nc1ccc(N2CCOCC2)cc1,-,-,0,-,-
O=C(COC(=O)C1CC2C=CC1C2)Nc1cccc(S(=O)(=O)N2CCCCCC2)c1 (configuration not stated),0,0,0,0,0
COc1ccc(Cc2nc(-c3ccc(Br)cc3)no2)cc1,0,28.6,0,30.5,0
Fc1ccc(Br)cc1C1C=C(c2ccc(Br)cc2)Nc2nnnn21 (configuration not stated),0,-,-,-,-
CCn1c(NCc2ccco2)nc2ccccc21,0,0,0,0,-
Cc1ccc(C)c(N2CCN(C(=O)c3ccc4nsnc4c3)CC2)c1,?,0,0,0,0
CS(=O)(=O)c1nc(S(=O)(=O)c2ccc(Cl)cc2)c(NCCCN2CCCC2=O)s1,0,0,0,0,0
COC(=O)N/N=C/c1c(C)nn(-c2cccc(Cl)c2)c1Cl,0,49,0,55,0
SMILES,AmpC inh detg,Cycloheximide cs,AmpC no deterg,Shiga inhibitor,NS1 inh
Cc1cc2nc(-c3cccnc3SCC(=O)NCc3ccco3)[nH]c2cc1C,?,21,0,0,0
CC1CCCCN1c1cc2c(cc1F)c(=O)c(S(=O)(=O)c1ccccc1)cn2Cc1ccccc1 (configuration not stated),0,-,-,-,-
COC(=O)COc1ccc(S(=O)(=O)NCC2CCCO2)cc1Cl (configuration not stated),0,0,0,0,0
O=C(CN1CCN(c2ncc(C(F)(F)F)cc2Cl)CC1)N1CCN(c2ncc(C(F)(F)F)cc2Cl)CC1,0,0,0,0,0
O=[N+]([O-])c1ccc(N=Nc2ncc[nH]2)cc1,0,16,0,0,0
CC1CN(C(=O)CSc2nnc(-c3ccc(Cl)cc3)n2C)CC(C)O1 (configuration not stated),0,20.1,0,0,0
c1ccc(-c2ccncc2)nc1,0,-,0,-,-
CCC1CCCCN1C(=O)C(=O)c1cn(CC(=O)N(CC)CC)c2ccccc12 (configuration not stated),0,0,0,0,0
C(=N\N1CCN(c2ccccn2)CC1)/c1cccc2ccccc12,?,17,0,43,0
O=C(CCSCc1cccc(Cl)c1)NCc1ccccc1Cl,0,-,-,-,-
